# Several values for one entry are separate records, joined by “and”; a condition that tells them apart may be missing. Equal values may be shown once. Inconclusive results are not listed. Where a structure was tested more than once in an assay, its records may differ in their call. Activity calls are given as the source filed them. Calls come from the whole dose curve; as a rule, active = well fitted curve in the direction sought with a large enough effect; inconclusive = small, poorly fitted or top-dose-only effect, or another doubt; inactive = no such curve, though single readings can be large; an effect the other way counts as inactive or inconclusive.
# Experiments:
# [1] = Viability qHTS for spleen associated tyrosine kinase inhibitor (SYKi) naive MV4-11 cells (AID 1963823); note: nearly all actives have a fitted effect of over 40% in size
# In short: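 Luminescence from CellTiter-Glo, developed 10 min at room temperature, gave viability of MV4-11 cells never exposed to SYK inhibitor. Cells (500/well) had been incubated with compounds for 72 hr under standard culture conditions.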
# [2] = Viability qHTS for spleen associated tyrosine kinase inhibitor (SYKi) drug resistant MV4-11 cells (AID 1963824); note: nearly all actives have a fitted effect of over 35% in size
# In short: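 CellTiter-Glo luminescence, read 10 min after reagent addition, reports viability after a 72 hr compound exposure. Cells are an MV4-11 line made resistant to SYK inhibition, seeded at 500 per well onto compound-containing plates.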
# [3] = Cellular viability qHTS for adrenocortical cancer (ACC) cell line NCI-H295R (AID 1963990); note: nearly all actives have a fitted effect of over 60% in size
# In short: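 CellTiter-Glo ATP luminescence, read 48 h after compound addition, measured viability of NCI-H295R adrenocortical cells grown serum-free with ITS. Final concentrations spanned up to 46 uM. Data normalized to DMSO and doxorubicin, fitted for IC50 and maximal response.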
# [4] = Quantitative highthroughput screen to assess conditional lethalithy of NOMO1 cells grown in RPMI1640 with untreated serum (RPMI+s) (AID 1963876); note: nearly all actives have a fitted effect of over 35% in size;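 for Viability: 100% = DMSO wells and 0% = empty wells without cells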
# In short: (§1)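 Each medium arm—HPLM with 10% dialyzed FBS, or RPMI1640 with 5 mM glucose and 10% untreated or dialyzed FBS—was screened against an 11-point, 3-fold compound titration for 48 h at 37 °C, with CellTiter-Glo luminescence as endpoint.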
# [5] = Quantitative highthroughput screen to assess conditional lethalithy of NOMO1 cells grown in RPMI1640 with dialyzed fetal bovine serum (RPMI+ds) (AID 1963877); note: nearly all actives have a fitted effect of over 30% in size;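 for Viability: series mostly up to about 46 µM; 100% = DMSO control wells and 0% = empty wells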
# In short: as §1
# [6] = Quantitative highthroughput screen to assess conditional lethalithy of NOMO1 cells grown in Human Plasma-Like Medium with dialyzed fetal bovine serum (HPLM+ds) (AID 1963878); note: nearly all actives have a fitted effect of over 35% in size;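 for Viability: 100% = DMSO wells and 0% = empty wells on each plate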
# In short: as §1
# [7] = Quantitative highthroughput screen to assess conditional lethalithy of P12 Ichikawa cells grown in Human Plasma-Like Medium with dialyzed fetal bovine serum (HPLM+ds) (AID 1963879); settings: Potency: viability; note: nearly all actives have a fitted effect of over 35% in size; for Viability: series mostly up to about 46 µM
# In short: as §1
# [8] = Quantitative highthroughput screen to assess conditional lethalithy of P12 Ichikawa cells grown in RPMI1640 with dialyzed fetal bovine serum (RPMI+ds) (AID 1963880); settings: Potency: P12-Ichikawa viability; note: nearly all actives have a fitted effect of over 35% in size;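 for Viability: 100% = DMSO wells and 0% = empty wells on each plate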
# In short: as §1
# [9] = Quantitative highthroughput screen to assess conditional lethalithy of P12 Ichikawa cells grown in RPMI1640 with untreated serum (RPMI+s) (AID 1963881); settings: Potency: viability; note: nearly all actives have a fitted effect of over 35% in size;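 for Viability: series mostly up to about 46 µM; 100% = DMSO wells and 0% = empty wells without cells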
# In short: as §1
# [10] = Quantitative highthroughput screen to assess conditional lethalithy of SEM cells grown in Human Plasma-Like Medium with dialyzed fetal bovine serum (HPLM+ds) (AID 1963882); note: nearly all actives have a fitted effect of over 35% in size; for Viability: series mostly up to about 46 µM
# In short: as §1
# [11] = Quantitative highthroughput screen to assess conditional lethalithy of SEM cells grown in RPMI1640 with unreated serum (RPMI+s) (AID 1963883); note: nearly all actives have a fitted effect of over 35% in size;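 for Viability: 100% = DMSO wells and 0% = empty wells without cells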
# In short: as §1
# [12] = Quantitative highthroughput screen to assess conditional lethalithy of SEM cells grown in RPMI1640 with dialyzed fetal bovine serum (RPMI+ds) (AID 1963884); note: nearly all actives have a fitted effect of over 35% in size;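 for Viability: series mostly up to about 46 µM; 100% = DMSO control wells and 0% = empty wells without cells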
# In short: as §1
# [13] = Cellular viability qHTS for adrenocortical cancer (ACC) cell line SW-13 (AID 1963989); settings: SW-13 ACC cells viability, CellTiter-Glo, 48 h; activity (max response): stronger effect = lower value; note: nearly all actives have a fitted effect of over 65% in size;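 for activity (max response): cells grown in serum-free medium with ITS supplement; % is set by controls: 0 for no effect and ±100 for the full control effect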
# In short: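 Viability was read as CellTiter-Glo luminescence after 48 h compound treatment (up to 46 uM final) of SW-13 cells grown serum-free; titration curves were fit with a four-parameter logistic model to give IC50 and efficacy.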
# Potency is the fitted concentration of half-maximal effect.
Structure (SMILES),Potency [1],Potency [2],Potency [3],Potency [4],Potency [5],Potency [6],Potency [7],Potency [8],Potency [9],Potency [10],Potency [11],Potency [12],activity (max response) [13],Potency [13]
Cc1nnn(C)c1-c1cnc2c3ccc(C(C)(C)O)cc3n([C@H](c3ccccc3)C3CCOCC3)c2c1,0.0042 µM (active),0.003 µM (active),0.178 µM (active),–,–,–,–,–,–,–,–,–,–,–
Cc1nccn1CC1CCc2c(c3ccccc3n2C)C1=O (stereo not drawn),inactive,–,inactive,inactive,inactive,inactive,inactive,inactive,inactive,inactive,inactive,inactive,-14.2% (inactive),–
O=C(Nc1cc(Oc2cc(F)c(NC(=O)C3(C(=O)Nc4ccc(F)cc4)CC3)cc2F)ccn1)C1CC1,23.1 nM (active) and 59 nM (active),25.9 nM (active) and 66.1 nM (active),inactive,–,–,–,–,–,–,–,–,–,–,–
CCCCC(CC)COC(=O)C(C#N)=C(c1ccccc1)c1ccccc1 (stereo not drawn),26.6 µM (active),–,inactive,inactive,inactive,inactive,inactive,inactive,inactive,inactive,inactive,inactive,0.298% (inactive) and -14.7% (inactive),–
C[C@H]1COCCN1c1cc(C2(S(=O)(=O)C3CC3)CC2)nc(-c2ccc(NC(=S)NCCO)cc2)n1,0.0184 µM (active),0.0731 µM (active),1.12 µM (active),–,–,–,–,–,–,–,–,–,–,–
O=C1OC(COc2ccccc2[N+](=O)[O-])CC1Cc1ccccc1 (stereo not drawn),inactive,13.2 µM (active),inactive,–,–,–,–,–,–,–,–,–,–,–
C=C(c1ccc(C(=O)O)cc1)c1cc2c(cc1C)C(C)(C)CCC2(C)C,0.468 µM (active),–,inactive,inactive,1.05 µM (active),0.469 µM (active),inactive,inactive,inactive,inactive,inactive,inactive,-0.298% (inactive) and -6.68% (inactive),–
Cc1ccc2c(Br)cc(Br)c(O)c2n1,16.8 µM (active),11.9 µM (active),1.64 µM (active),–,–,–,–,–,–,–,–,–,–,–
Oc1ccc(CCNCCCCCCNCCc2ccccc2)cc1O,26.6 µM (active),21.1 µM (active),16.4 µM (active),–,–,–,–,–,–,–,–,–,–,–
Cc1cc(Nc2ncc(Cl)c(Nc3ccccc3S(=O)(=O)C(C)C)n2)c(OC(C)C)cc1C1CCNCC1,2.59 µM (active),–,2.24 µM (active),18.6 µM (active),18.6 µM (active),13.2 µM (active),–,23.4 µM (active),26.3 µM (active),14.8 µM (active),–,16.6 µM (active),–,15.8 µM (active)
CC(C)C(C)C=CC(C)C1CCC2C3=CC=C4CC(O)CCC4(C)C3CCC21C (stereo not drawn),inactive,–,inactive,inactive,inactive,inactive,inactive,inactive,–,inactive,inactive,inactive,11.2% (inactive),–
O=c1[nH]nc(OCCCc2ccc(Cl)cc2)c(NCc2cccnc2)c1Br,4.11 µM (active),–,–,11.8 µM (active),5.9 µM (active),2.96 µM (active),5.9 µM (active),5.26 µM (active),–,0.743 µM (active),6.62 µM (active),14.8 µM (active),–,7.94 µM (active)
CCCCOc1ccc(CC(=O)NO)cc1,inactive and 14.8 µM (active),–,inactive,inactive,inactive,inactive,–,–,–,–,–,–,–,–
CC1=NN(c2ccccc2)C(=O)C1,11.9 µM (active),–,inactive,inactive,inactive,inactive,inactive,inactive,inactive,–,inactive,inactive,8.8% (inactive) and -4.32% (inactive),–
CNC(=O)c1ccc2c(C(=Nc3cccc(CN(C)C)c3)c3ccccc3)c(O)[nH]c2c1,2.95 µM (active),–,22.4 µM (active),20.9 µM (active),18.7 µM (active),16.6 µM (active),–,–,–,1.87 µM (active),0.935 µM (active),1.32 µM (active),–,–
CCC(c1ccc(O)cc1)C(CC)c1ccc(O)cc1 (stereo not drawn),20.9 µM (active),–,15.8 µM (active),inactive,inactive,inactive,–,inactive,inactive,–,–,–,–,17.8 µM (active)
COc1ccccc1-c1cccc(-c2c(O)c3cc(C#N)c(Cl)cc3[nH]c2=O)c1,inactive,–,inactive,17.1 µM (active),19.1 µM (active),6.79 µM (active),4.81 µM (active),8.55 µM (active),10.8 µM (active),8.55 µM (active),–,5.4 µM (active),-20.9% (inactive),–

# Source: PubChem BioAssay (NCATS)
